Here are results for 40 sequences from the OligoGym collection.
Note: reference of the scale not given here.

The first assay has as its target MFNG. Briefly: pooled miR-30 sensor sort-seq; sequence = guide strand. The following applies: shRNA.
Regarding TTTGTCTGGGCTGTCGGTGAAG, the sensor-assay potency score (higher = more potent) was -0.931.

Sequence TTGCACTCAATGATATAGCCCA returned a sensor-assay potency score (higher = more potent) of -0.194.

Consider TCGGTGAAGACAAATGTCTGTT, for which the sensor-assay potency score (higher = more potent) is -0.485.

With AATGAAGACATCGTGTAGCTGT, the sensor-assay potency score (higher = more potent) amounted to 0.421.

In another assay the target is MFRP. The assay is described as above. Particulars: shRNA.
The sequence TATGCTGAGGGCTTCGATCTTG came in with a sensor-assay potency score (higher = more potent) of -0.113.

On to TTGGTGAGGGTACTGCTGCAGG, for which the sensor-assay potency score (higher = more potent) is -0.958.

On to TGTCCTAAACAGCACAGCCAGC, for which the sensor-assay potency score (higher = more potent) is -1.58.

TGGAACTGTAGTTCTATGCTGT: the sensor-assay potency score (higher = more potent) was -0.0204.

In the case of TAGTTCTATGCTGTGTCCGGCA, the sensor-assay potency score (higher = more potent) was -0.362.

As for TCAAACTTGCACTCGTCCTGAG, the sensor-assay potency score (higher = more potent) is 0.173.

In turn, TTGTCATCGCTGCCATCGGTGC yielded a sensor-assay potency score (higher = more potent) of -1.66.

The sequence TGGTGTTGTAGCTCAGACCGAG had a sensor-assay potency score (higher = more potent) of -0.523.

Take TGTAGTTCTATGCTGTGTCCGG: the sensor-assay potency score (higher = more potent) was -0.086.

The sequence TACTGCTGCAGGTAGCTGGGAG had a sensor-assay potency score (higher = more potent) of -0.172.

TTGCAGAACTCGGTCTTGCTCG gave a sensor-assay potency score (higher = more potent) of -0.303.

On to TGAAGTTGTGGAACTGTAGTTC, for which the sensor-assay potency score (higher = more potent) is 0.0577.

The next assay has as its target MIA. Described as above. The following applies: shRNA.
As to ATTTGTCTGTCTTCACATCGAC, the sensor-assay potency score (higher = more potent) was -0.34.

In the case of TCTCGGACAATGCTACTGGGGA, the sensor-assay potency score (higher = more potent) is -1.23.

The sequence TGGTCCTCTCGGACAATGCTAC came in with a sensor-assay potency score (higher = more potent) of -1.39.

Consider TGTCTGTCTTCACATCGACTTT, for which the sensor-assay potency score (higher = more potent) is -1.3.

The sequence TTTGCCAGGTTTCAGGGTCTGG registered a sensor-assay potency score (higher = more potent) of -1.17.

Take TTGGGCATAGGACCACCCCTGA: the sensor-assay potency score (higher = more potent) was -1.13.

TTTGTCTGTCTTCACATCGACT had a sensor-assay potency score (higher = more potent) of -0.999.

The sequence TGGTCCGCACACAGCTTCCGGT registered a sensor-assay potency score (higher = more potent) of -1.49.

The sequence TTCAGGGTCTGGTCCTCTCGGA came in with a sensor-assay potency score (higher = more potent) of -0.169.

On to TGAATGGTCAGGAATCGGCAGT, for which the sensor-assay potency score (higher = more potent) was -0.833.

TAGTAATCTCCCTGAACGCTGC returned a sensor-assay potency score (higher = more potent) of -0.496.

In turn, TCAGGGTCTGGTCCTCTCGGAC had a sensor-assay potency score (higher = more potent) of -1.41.

The target of the next assay is MIB1. The description is as above. The following applies: shRNA.
Take TTTACATCCACATCTGGTCTTT: the sensor-assay potency score (higher = more potent) stood at 0.23.

The sequence TAGAAGTTTAATTCGTTCCAGG had a sensor-assay potency score (higher = more potent) of 0.00519.

With TTCCTTATGACACTTTGCCAGT, the sensor-assay potency score (higher = more potent) was -1.

TTTAGATAGTAAAACACGCATT showed a sensor-assay potency score (higher = more potent) of -0.883.

Consider TTAAAGTCTCAAACATTCCATC, for which the sensor-assay potency score (higher = more potent) is -0.848.

Regarding TATGCTGTCGTTCAACAGCAAG, the sensor-assay potency score (higher = more potent) is -1.72.

TTTAGCAACATCTCCATTGGCA: the sensor-assay potency score (higher = more potent) was determined as 0.277.

As for TTAACTCATCAGAACTTCCAAC, the sensor-assay potency score (higher = more potent) was -0.501.

Regarding ATTGGTATTATCCTTGTCCTTT, the sensor-assay potency score (higher = more potent) is -0.409.

Sequence ATTGACATTGGTATTATCCTTG yielded a sensor-assay potency score (higher = more potent) of 0.229.

In turn, TTGACCACTGACTTTTTCCTTA yielded a sensor-assay potency score (higher = more potent) of 0.24.

The sequence TTCAACTACTGCTCGACACTGC gave a sensor-assay potency score (higher = more potent) of 0.708.
